Measurements taken from PubChem BioAssay (NCI).
This is part of a sample that, as a whole, favours compounds with a hit. Of some 79,000 tested, about 15% had one in any assay. Active and inactive are the calls of the source. Rule as the data show it: active = growth inhibition above about 70%; inactive = the rest. Where a SMILES comes first, the peptide text is derived from it. The star is where a group is joined. Cbz = O=C(OCc1ccccc1)*

Experiments:
[1] = NCI Yeast Anticancer Drug Screen. Data for the rad50 strain (AID 155);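 also: 0% = growth of vehicle-only cultures of the same strain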; conditions: S. cerevisiae rad50 strain growth inhibition; at 50.0 µM; stronger effect = higher value
Procedure, shortened: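 DNA repair mutant yeast, compound exposure, growth read-out; inhibition is taken relative to vehicle.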

[2] = NCI Yeast Anticancer Drug Screen. Data for the mec2-1 strain (AID 157); conditions: S. cerevisiae mec2-1 strain, at 50.0 µM, stronger effect = higher value
Procedure, shortened: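 Each compound was tested on mec2-1 yeast, a strain altered in DNA damage repair or cell cycle control. Growth inhibition is reported relative to vehicle.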

[3] = NCI Yeast Anticancer Drug Screen. Data for the sgs1 mgt1 strain (AID 161);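 also: 0% = growth of cultures given vehicle only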; conditions: S. cerevisiae sgs1 mgt1 strain, at 50.0 µM, stronger effect = higher value
Procedure, shortened: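 Mutant yeast exposed to compound; growth scored against vehicle-only wells.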

[4] = NCI Yeast Anticancer Drug Screen. Data for the cln2 rad14 strain (AID 165);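 also: 0% = growth equal to vehicle treated cultures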; conditions: S. cerevisiae cln2 rad14 strain, at 50.0 µM, stronger effect = higher value
Procedure, shortened: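 Test compounds were added to cln2 rad14 yeast cultures; inhibition of growth was then determined by comparison with vehicle treatment.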

[5] = NCI Yeast Anticancer Drug Screen. Data for the bub3 strain (AID 167); conditions: S. cerevisiae bub3 mutant strain, at 50.0 µM, stronger effect = higher value
Procedure, shortened: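 In this screen, a yeast mutant lacking normal mitotic checkpoint function is challenged with compound. Relative growth versus vehicle gives the inhibition value.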

[6] = NCI Yeast Anticancer Drug Screen. Data for the mlh1 rad18 strain (AID 175); conditions: S. cerevisiae mlh1 rad18 strain growth inhibition; at 50.0 µM; stronger effect = higher value
Procedure, shortened: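 Inhibition values reflect reduced growth of mutant yeast versus vehicle-treated controls following compound exposure; the mutations affect DNA damage repair.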

Measured: growth inhibition

O=C(CN=Cc1ccccc1O)NCc1ccccn1
inactive: [1] -10.7% | [2] -5.9% | [3] 10.7% | [4] 10.1% | [5] -21.9% | [6] 21.3%

Cn1c(=O)c2ccccc2[n+]2c(-c3cccc([N+](=O)[O-])c3)csc12
inactive: [1] -3.9% | [2] -15.3% | [3] 41.5% | [4] 25.6% | [5] -8.85% | [6] -9%

COC(=O)C(=O)c1c(C(=O)OC)nc2nnc(N)n2c1-c1ccc(Cl)c(Cl)c1
inactive: [1] 1.7% | [2] -2.8% | [3] -4.9% | [4] -29.9% | [5] 16.1% | [6] -7.55%

COc1ccc(-c2cc(=O)c3cc(C)c(C)c(C#N)c3o2)cc1
inactive: [1] -25.9% | [2] -29.6% | [3] -35.8% | [4] -17.5% | [5] -29.9% | [6] -37.5%

CCN(CC)C(=O)Oc1cc(C)c([N+](C)(C)C)cc1C(C)C
inactive: [1] 10.1% | [2] 6.7% | [3] 13.2% | [4] 17.8% | [5] 24.6% | [6] -27.7%

O=S(=O)(O/C(=C(\OS(=O)(=O)C(F)(F)C(F)(F)C(F)(F)C(F)(F)F)c1ccccc1)c1ccccc1)C(F)(F)C(F)(F)C(F)(F)C(F)(F)F
inactive: [1] -6% | [2] -14.1% | [3] -23.4% | [4] -18.1% | [5] 7.9% | [6] -5.85%

CCCc1cc(=O)oc2c3c(cc(OC(C)C)c12)O[C@H](C)[C@H](C)[C@@H]3O
inactive: [1] 3.55% | [2] 0.15% | [3] -10.8% | [4] -1.45% | [5] -7.6% | [6] 18.8%

CC(C)(C)c1ccc(/C=N/NC(=O)c2cccnc2)cc1
inactive: [1] 0.55% | [2] 8.45% | [3] 4.15% | [4] 14.3% | [5] 11.3% | [6] 9.45%

c1coc(C2SCSCS2)c1
inactive: [1] 0.35% | [2] 5.8% | [3] -6.7% | [4] -13.5% | [5] -8.2% | [6] -4.2%

Nc1ccc(C(=O)c2ccccc2)cc1
inactive: [1] 33.2% | [2] 13.9% | [3] 25.4% | [4] -8.55% | [5] -1.55% | [6] 4.9%

CCCCCCCCCCCCCCCCN1c2ccccc2C(C)(C)C12C=Cc1cccc([N+](=O)[O-])c1O2 (centres undefined)
inactive: [1] 2.85% | [2] -0.6% | [3] 13.7% | [4] 14.2% | [5] -3.1% | [6] -3.2%

Clc1ccc2c(Cl)ncnc2c1I
inactive: [1] -2.5% | [2] -13.8% | [3] 28.9% | [4] 3% | [5] 4.4% | [6] -4.2%

CCN(CC)COC(=O)C(C)(C)C
inactive: [1] -13.1% | [2] 10.6% | [3] -12.9% | [4] -35% | [5] -9.25% | [6] -4.2%

CCOC(=O)CCC(NC(=O)C(CCC(=O)O)NC(=O)OCc1ccccc1)C(=O)OCC (stereo not drawn) (Cbz-Glu-Glu(OEt)-OEt; configuration not given here)
inactive: [1] 26.4% | [2] -6.25% | [3] -1.85% | [4] -13.4% | [5] 0.05% | [6] 0.05%

COC1=C(OC)C(=O)C(COC2CCCCO2)=CC1=O (centres undefined)
inactive: [1] -4.9% | [2] -1.45% | [3] 8.75% | [5] 10.6% | [6] -6.65%
active: [4] 87.5%

CCc1n[nH]c(=S)n1/N=C/c1ccc(-c2ccc([N+](=O)[O-])cc2)o1
inactive: [1] 14.6% | [2] -17.6% | [3] -14% | [4] 9.85% | [5] -14.1% | [6] 10.3%

O=C(O)c1cc(/C=C/c2ccccc2)ccc1[N+](=O)[O-]
inactive: [1] -11.2% | [2] 25.5% | [3] 7.5% | [4] -33.6% | [5] -5.8% | [6] -3.1%

O=[N+]([O-])c1ccc(-n2nnc3ccccc32)nc1
inactive: [1] -3.9% | [2] -4.85% | [3] -7.35% | [4] -16.6% | [5] 7.5% | [6] -9.75%

CCCCCCCCCCCCCCCCCC(C)O (centres undefined)
inactive: [1] -8.7% | [2] -13.2% | [3] -1.05% | [4] 1.85% | [5] -10.4% | [6] -10.8%

COc1cccc(-n2cnc3c(=S)nc[nH]c32)c1
inactive: [1] 4.2% | [2] -9.3% | [3] 9.7% | [4] -41.6% | [5] -4.85% | [6] 1.9%

O=C(Cc1ccccc1)NN1C(=O)/C(=C\c2cccc([N+](=O)[O-])c2)SC1=Nc1ccccc1
inactive: [1] -2.7% | [2] -15.2% | [3] 9.95% | [4] 17.1% | [5] -14.8% | [6] 0.85%

Cc1nc(N)sc1C(=O)/C=C\c1ccc2c(c1)OCO2
inactive: [1] 21.4% | [2] -3.2% | [3] 23.4% | [4] 10.3% | [5] 5.2% | [6] 35.4%

Cc1ccc(S(=O)(=O)NC(Cc2ccc(O)cc2)C(=O)O)cc1 (centres undefined)
inactive: [1] 1.5% | [2] -8.4% | [3] 5.25% | [4] -57.2% | [5] 12.6% | [6] 35.5%

O=C(Nc1ccccc1[N+](=O)[O-])C(=O)Nc1ccccc1[N+](=O)[O-]
inactive: [1] -7.55% | [2] 5.9% | [3] -2.95% | [4] -22.5% | [5] -0.9% | [6] -0.25%

CCOC(=O)CCC(NC(=O)c1ccc(N(C)C=O)cc1)C(=O)OCC (centres undefined)
inactive: [1] 10.9% | [2] -6.8% | [3] -0.55% | [4] -6.8% | [5] 6.45% | [6] 12.3%

CCCCCCCNC1=C(O)c2ccccc2C(=O)C1=O
inactive: [1] -11.4% | [2] 15.8% | [3] 2.2% | [4] -44.2% | [5] 12.3% | [6] 6.2%

Nc1c(N=Nc2ccc(S(=O)(=O)O)cc2)cc2c3c(cccc13)CC2
inactive: [1] 11.3% | [2] 2.35% | [3] 20.6% | [4] 8.65% | [5] -39.5% | [6] 2.4%

CCN(CC)C(=O)Nc1cccc(O)c1
inactive: [1] -6.55% | [2] 6.65% | [3] -2.6% | [4] -28.7% | [5] -0.25% | [6] 5.65%

S=C(NCN1CCNCC1)C(=S)NCN1CCNCC1
inactive: [1] -14.2% | [2] -9.55% | [3] -6.1% | [4] -12.1% | [5] -4.05% | [6] -9.6%

CCOC(=O)c1cc(=O)[nH]c2ccc(OC)cc12
inactive: [1] 17.2% | [2] 22.2% | [3] 2.25% | [4] 35.6% | [5] 11.6% | [6] 7.05%

CC12CCC(=O)C=C1CCC1C2C(O)CC2(C)C1CCC2(O)C(=O)COC(=O)C1C2C=CC(C2)C1C(=O)O (centres undefined)
inactive: [1] 24.1% | [2] 9.45% | [3] 25% | [4] 12.1% | [5] -6.85% | [6] 25.1%

C[n+]1ccccc1C#N
inactive: [1] -17.2% | [2] -32.1% | [3] 0.55% | [4] 11.9% | [5] -43.4% | [6] -4.2%

CCOc1ccc(C2=C/C(=C/c3cccs3)C(=O)O2)cc1
inactive: [1] 4.2% | [2] -7.2% | [3] -1.15% | [4] -25.6% | [5] 14.4% | [6] -5.9%

COc1ccccc1Nc1nc(N)nc(N)c1N=O
inactive: [1] 11.4% | [2] -36.1% | [3] -16.2% | [4] -27.7% | [5] -34.6% | [6] -56.1%

CNC(=O)N(c1ccccc1)C1CCCCC1
inactive: [1] 15.8% | [2] 13.8% | [3] -2.5% | [4] -65.5% | [5] 9.8% | [6] 1.15%

CS(=O)CC1OC2OC3C(CO)OC(OC4C(CO)OC(OC5C(CO)OC(OC6C(CO)OC(OC7C(CO)OC(OC8C(CO)OC(OC1C(O)C2O)C(O)C8O)C(O)C7O)C(O)C6O)C(O)C5O)C(O)C4O)C(O)C3O (centres undefined)
inactive: [1] -1.9% | [2] -17.4% | [3] -8.55% | [4] -21.4% | [5] -8% | [6] 10.2%

CCC(CC)C(=O)NC(=O)NC
inactive: [1] -4.85% | [2] -16.5% | [3] -21.2% | [4] -25.1% | [5] -8.05% | [6] 21%

COC(=O)NC1(NC(=O)OC)NC(=O)c2cc(OC)c(OC)c(OC)c2N1
inactive: [1] 17.1% | [2] 8.45% | [3] 10.8% | [4] -10.8% | [5] -12.3% | [6] 3.85%

CCCC=NCCCC
inactive: [1] -17.1% | [2] -7.55% | [3] -35.6% | [4] -67% | [5] -30% | [6] -24.4%
